Screening data (PubChem BioAssay)
Sampled rows, rich in hits. Any-hit rate of the full collection: about 5.6%.
Six1-Eya2 inh = Six1/Eya2 interaction inhibition | Q15475+O00167 | AlphaScreen GST-Six1/His-Eya2 binding, biochemical; stronger effect = lower value | activity change, % (no concentration beside the values) | 0.56% of 360,000 active; in the data active = activity change below about -65%; inconclusive = mostly about -30% to -63%
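AlphaScreen with GST-Six1 and His-Eya2 (5X mix: 250 nM and 500 nM), glutathione donor and nickel acceptor beads; buffer 50 mM Tris pH 8.0, 300 mM NaCl, 1 mM TCEP; 1 h at 37 C in the dark.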
VP16 counter = counter-screen for ROR gamma inhibitors: Gal4-VP16 reporter. AID 2546. 3.5% of 310,000 active. Potency, µM (doses to about 53.6 µM), most hits filed as inhibitors. Drosophila S2 Gal4-VP16 UAS-luciferase, luminescence, 20 h;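 also: Gal4-VP16 expression switched on by copper sulfate through the metallothionein promoter; nearly all actives have a fitted effect of over 50% in size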
RORg inh = blocks mouse ROR gamma transcriptional activity; Drosophila S2 Gal4-RORgamma UAS-luciferase reporter, 20 h; AID 2551; 5.4% of 310,000 active; Potency, µM (highest dose often 53.6 µM), usual class: inhibitors; also: nearly all actives have a fitted effect of over 60% in size
Target sequence (P51450 whole entry, looked up, the tested form may be a part): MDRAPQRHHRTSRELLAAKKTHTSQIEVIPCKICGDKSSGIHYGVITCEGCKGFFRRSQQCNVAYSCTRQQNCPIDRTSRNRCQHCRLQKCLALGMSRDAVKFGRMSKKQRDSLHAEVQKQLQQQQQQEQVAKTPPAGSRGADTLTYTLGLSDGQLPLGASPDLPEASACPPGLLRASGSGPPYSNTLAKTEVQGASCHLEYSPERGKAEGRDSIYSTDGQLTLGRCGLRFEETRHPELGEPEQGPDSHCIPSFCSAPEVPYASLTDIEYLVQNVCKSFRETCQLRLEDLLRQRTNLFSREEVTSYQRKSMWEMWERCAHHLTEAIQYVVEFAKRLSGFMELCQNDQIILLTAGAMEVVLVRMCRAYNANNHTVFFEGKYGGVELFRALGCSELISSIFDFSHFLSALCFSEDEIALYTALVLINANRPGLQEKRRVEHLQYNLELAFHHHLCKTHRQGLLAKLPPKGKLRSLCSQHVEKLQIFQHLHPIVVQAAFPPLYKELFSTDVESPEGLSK
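Stable Schneider cell line, Gal4 DNA-binding domain fused to ROR gamma, UAS-luciferase. Cmpd 1 hr RT → CuSO4 700 uM final → 20 hr RT → luciferase reagent 10 min → luminescence.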
CtBP-E1A inh = inhibitors of CtBP/E1A interaction. AlphaScreen GST-E1A/His-CtBP binding, 1536-well; stronger effect = lower value. activity change, % (no concentration beside the values). 0.49% of 340,000 active. AID 651724; in the data active = activity change below about -65%; inconclusive = mostly about -30% to -63%
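Homogeneous bead-based format: GST-tagged E1A captured on glutathione donor beads, His-tagged CtBP on nickel acceptor beads; compounds precede bead addition by 2 h at 37 °C.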
PKM2 activator = increases activity of human pyruvate kinase M2 | P14618 | purified PKM2, Kinase-Glo ATP luminescence, activation; response scale: 0% is enzyme alone, no compound | Potency, µM (highest dose often 57.5 µM), hits mostly activators | 0.34% of 260,000 active; also: nearly all actives have a fitted effect of over 55% in size
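hPK-M2, >95% pure; 0.1 mM ADP / 0.5 mM PEP final; imidazole pH7.2 buffer w/ 7 mM MgCl2, 50 mM KCl; 1 h RT; Kinase-Glo lum. Intermediate enzyme activity for dual inhibitor/activator qHTS.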
A number is an active result; [ ] = another dose, or the depositor's remark. Unless noted, calls follow the shape of the dose curve; as a rule, active = well fitted curve in the direction sought with a large enough effect; inconclusive = small, poorly fitted or top-dose-only effect, or another doubt; inactive = no such curve, though single readings can be large; an effect the other way counts as inactive or inconclusive.

For O=C(NC(=S)NCc1ccncc1)c1ccccc1 the results were Six1-Eya2 inh inactive, VP16 counter inactive, RORg inh inactive and PKM2 activator inactive.
For CN1CC(=O)NC1=NC(=O)c1ccc(Cl)c(S(=O)(=O)N2CCCCCC2)c1 the results were Six1-Eya2 inh inactive, VP16 counter 16µM, RORg inh 3.5µM, CtBP-E1A inh inactive and PKM2 activator inactive.
Screening CCOc1ccc(-n2cc(-c3ccc(OC)c(OC)c3)[nH]c2=S)cc1 returned Six1-Eya2 inh inactive, VP16 counter inconclusive, RORg inh 1.26µM, CtBP-E1A inh inactive and PKM2 activator inactive.
`CC1(C)CC2(CC(c3ccccc3)Oc3cc(O)ccc32)NC(=S)N1` (stereo not drawn) gave Six1-Eya2 inh inactive, VP16 counter 8.9µM, RORg inh 8.9µM, CtBP-E1A inh inactive and PKM2 activator inactive.
Cc1nc(N2CCOCC2)c2cc(-c3ccccc3)sc2n1 was read as Six1-Eya2 inh inactive, VP16 counter inactive, RORg inh inactive, CtBP-E1A inh inactive and PKM2 activator inactive.
For COc1cc(CNc2ncnc3ccc(-c4c(C)noc4C)cc23)cc(OC)c1OC the results were VP16 counter inactive and RORg inh inactive.
`COc1cccc(/C=N/NC(=O)CNC(=O)/C=C\c2ccccc2)c1O` gave Six1-Eya2 inh inactive, VP16 counter 3.2µM and RORg inh 2.5µM.
COc1cccc(N2CCN(CC(=O)Nc3ccc(S(=O)(=O)N4CCCCCC4)cc3)CC2)c1 was read as Six1-Eya2 inh inactive and CtBP-E1A inh inactive.
`COc1ccc2oc3cc(NCCN(C)C)ccc3c(=O)c2c1` gave Six1-Eya2 inh -70 and CtBP-E1A inh -75.
Screening COc1cccc(N(CC(=O)N2CCCCCC2)S(C)(=O)=O)c1 returned Six1-Eya2 inh inactive, VP16 counter inactive, RORg inh inactive, CtBP-E1A inh inactive and PKM2 activator inactive[11.5 µM].
For COCCCNC(=O)CC1C(=O)N(Cc2ccccc2)C(C)c2nc3ccccc3n21 (stereo not drawn) the results were Six1-Eya2 inh inactive, VP16 counter inactive, RORg inh inactive, CtBP-E1A inh inactive and PKM2 activator inactive.
For COc1cc(-c2nnc(COC(=O)c3ccc(C)o3)o2)cc(OC)c1OC the results were Six1-Eya2 inh inactive and CtBP-E1A inh inactive.
Screening CCc1ccc2c(c1)c1nc(C)sc1n2CC returned Six1-Eya2 inh inactive, VP16 counter 11.2µM, RORg inh 10µM, CtBP-E1A inh inactive and PKM2 activator inactive.
For COc1ccc(/C=N/NC(=O)c2ccc(N3CCCC3=O)cc2)cc1 the results were Six1-Eya2 inh inactive, VP16 counter inactive, RORg inh inactive and CtBP-E1A inh inactive.
COc1ccc(NS(=O)(=O)c2cccc(NC(=O)c3ccc(S(=O)(=O)N4CCCCCC4)cc3)c2)cc1 was read as Six1-Eya2 inh inactive, VP16 counter 3.16µM, RORg inh inactive, CtBP-E1A inh inactive and PKM2 activator inactive.
For CC(C)C(=O)Nc1nnc(CCc2ccccc2)s1 the results were Six1-Eya2 inh inactive, VP16 counter inactive and RORg inh inactive.
Screening Cc1ccc(N=C2NC(=O)/C(=C\c3ccsc3)S2)c(C)c1 returned Six1-Eya2 inh inactive, VP16 counter inconclusive, RORg inh inconclusive, CtBP-E1A inh inactive and PKM2 activator inactive.
O=C(/C=C/c1c[nH]c2ccccc12)c1cccc2ccccc12 was read as Six1-Eya2 inh inactive, VP16 counter inconclusive, RORg inh 5.01µM, CtBP-E1A inh inactive and PKM2 activator inactive.
O=C(O)c1cccc(N2C(=O)CSC2=S)c1 was read as Six1-Eya2 inh inactive, VP16 counter inactive, RORg inh inactive and CtBP-E1A inh inactive.
Screening Nc1ncc(Br)cc1S(=O)(=O)NCCC(=O)N1CCN(c2ccccc2)CC1 returned Six1-Eya2 inh inactive, VP16 counter inactive, RORg inh inactive and CtBP-E1A inh inactive.
Cc1ccc2[nH]c(C(=O)O)c(-c3ccccc3)c2c1 was read as Six1-Eya2 inh inactive, VP16 counter inactive, RORg inh inactive, CtBP-E1A inh inactive and PKM2 activator inactive.
Cc1cccc(NC(=S)NC(=O)c2ccco2)c1C was read as Six1-Eya2 inh inactive, VP16 counter 11.2µM, RORg inh 3.55µM, CtBP-E1A inh inactive and PKM2 activator inactive.
`O=C(CCCN1C(=O)/C(=C/c2ccccc2)SC1=S)Nc1cccc(O)c1` gave Six1-Eya2 inh inactive, VP16 counter 7.1µM, RORg inh inconclusive and PKM2 activator inconclusive.
For Cc1ccc(NC(=S)N(Cc2ccccc2)C(C)C)cc1 the results were Six1-Eya2 inh inactive, VP16 counter inconclusive, RORg inh 10µM, CtBP-E1A inh inactive and PKM2 activator inactive.
Screening c1ccc(-c2nc3ccccc3[nH]2)nc1 returned Six1-Eya2 inh inconclusive, VP16 counter 6.31µM, RORg inh 5.62µM, CtBP-E1A inh inactive and PKM2 activator inactive.
Screening Cc1c(C(=O)N/N=C/c2ccc(N(C)C)cc2)[nH]c2ccc(Cl)cc12 returned Six1-Eya2 inh inactive, VP16 counter inconclusive, RORg inh 6.31µM, CtBP-E1A inh inactive and PKM2 activator inactive.
Screening Cc1nc(NCc2ccccc2)c2nc(-c3ccccc3)n(CCCN3CCOCC3)c2n1 returned VP16 counter inactive, RORg inh inactive and PKM2 activator inactive.
Screening Cc1sc2ncnc(N3CCN(CCOc4ccc(Cl)cc4)CC3)c2c1C returned Six1-Eya2 inh inactive, VP16 counter 3.55µM, RORg inh inconclusive, CtBP-E1A inh inactive and PKM2 activator inactive.
Screening CCCCCCCCCCn1ccc(=N)cc1 returned Six1-Eya2 inh inactive, VP16 counter inconclusive, RORg inh 7.94µM, CtBP-E1A inh inactive and PKM2 activator inactive.
`Cc1cc(C)n(CC(=O)N2c3ccccc3Sc3ccccc32)n1` gave Six1-Eya2 inh inactive, VP16 counter inactive, RORg inh 7.08µM, CtBP-E1A inh inactive and PKM2 activator inactive.
Cc1cc(-c2ccc(Cl)cc2Cl)c(C#N)c(=O)[nH]1 was read as Six1-Eya2 inh inactive, VP16 counter inactive, RORg inh inactive, CtBP-E1A inh inactive and PKM2 activator inactive.
For O=C(CCNC(=O)Cn1ccc2ccccc2c1=O)NCC1CCCC1c1ccccc1 (stereo not drawn) the results were Six1-Eya2 inh inactive, VP16 counter inactive, RORg inh inactive, CtBP-E1A inh inactive and PKM2 activator inactive.
Cc1ccc([C@H]2N[C@]3(CCCN(Cc4ccc(F)cc4)C3=O)[C@H]3C(=O)N(C)C(=O)[C@@H]23)cc1 was read as Six1-Eya2 inh inactive and CtBP-E1A inh inactive.
Screening O=C(NC(=S)NCCO)c1sc2ccccc2c1Cl returned Six1-Eya2 inh inactive, VP16 counter inactive, RORg inh 11.2µM, CtBP-E1A inh inactive and PKM2 activator inconclusive.
